From PubChem
Hits are enriched below; roughly 2% of the tested compounds scored in any of these assays.
S1P1 ag = activates the human S1P1 receptor | S1P1 agonist cell-based reporter assay | P21453 | activation, % at 4.5 µM | 16,000 compounds, 1.5% hits; in the data active = activation above about 80%
rat GALR2 ag = GALR2 (rat) receptor agonism; cell-based GALR2 agonist screen; activation, % at 10 µM; 16,000 compounds, 0.5% hits; AID 833; in the data active = activation above about 15%
Target sequence (O08726 whole entry, looked up): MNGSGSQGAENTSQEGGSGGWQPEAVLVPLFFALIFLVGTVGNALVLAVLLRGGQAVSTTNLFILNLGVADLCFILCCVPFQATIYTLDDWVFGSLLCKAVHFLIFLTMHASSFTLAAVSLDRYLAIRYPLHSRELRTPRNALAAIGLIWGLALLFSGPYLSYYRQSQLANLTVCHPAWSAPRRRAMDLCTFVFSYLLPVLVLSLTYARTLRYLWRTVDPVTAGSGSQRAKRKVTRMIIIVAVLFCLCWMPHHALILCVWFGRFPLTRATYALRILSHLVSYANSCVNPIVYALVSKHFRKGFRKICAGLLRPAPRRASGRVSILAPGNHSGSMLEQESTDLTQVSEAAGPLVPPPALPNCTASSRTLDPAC
* marks the source's active call; other numbers are inactive results.

SMILES | S1P1 ag | rat GALR2 ag
O=c1nc(-c2ccccc2)nc(-c2ccccc2)[nH]1 | 20 | 0
N#Cc1ccc(-c2csc(-c3cnccc3C(F)(F)F)n2)cc1 | 27 | -6
Cn1nc(C(C)(C)C)cc1C(=O)NCc1ccc2c(c1)CCO2 | 80* | -9
O=C(/C=C/c1cc(-c2ccccc2)c(C(F)(F)F)s1)c1cccs1 | 100* | 2
Cc1nc(-c2ccc(/C(N)=N/OC(=O)c3c(F)cccc3Cl)cc2)cs1 | 57 | -8
O=C(Nc1ccc2nccnc2c1)c1ccc2nsnc2c1 | -10 | -7
Cc1nccc2[nH]c(=O)c(C#N)cc12 | -10 | -2
N#Cc1cnc(Oc2ccc(Cl)cc2)nc1N | -8 | 21*
O=C1/C(=C\C2CC=CCC2)Cc2ccccc21 (centres undefined) | 15 | 2
CCn1nc(C)cc1-c1nnc(-c2ccccc2Cl)o1 | 23 | -3
COc1ccc(C(=O)CC(C(=O)c2ccccc2)c2ccccc2)cc1 (centres undefined) | 102* | -10
COc1ccc(-c2nc(-c3cccc(C)c3)no2)cc1OC | 97* | -9
CN1C2CCC1CC(NC(=O)CS(=O)(=O)c1ccc(F)cc1F)C2 (centres undefined) | -14 | -7
Nc1nc(C2COc3ccccc3O2)ncc1S(=O)(=O)c1ccc(Cl)cc1 (centres undefined) | 2 | 9
O=C(C[n+]1ccccc1)c1c(F)cccc1F | 11 | -5
Cc1cc(C(=O)Nc2ccccc2N2CCCCC2)nn1C | -32 | -8
COc1ccc(-c2cc(-c3ccc(OC)cc3)c3c(=O)n(C)c(=O)n(C)c3n2)cc1 | 81* | -3
O=C1CSCC(=O)N1c1csc(C(F)(F)F)c1-c1ccccc1 | 100* | -5
N#CC(C#N)=Cc1ccc(OCc2ccsc2C#N)cc1 | 5 | -3
N/C(=N\OC(=O)c1cccc(C(F)(F)F)n1)c1cccc(C(F)(F)F)c1 | 91* | -4
CC(C)n1cc(-c2nc(C(=O)NNC(=O)C(C)(C)C)cs2)c(=O)n(Cc2ccccc2)c1=O | -4 | -2
C/C(=N\OC(=O)c1cccc(C(F)(F)F)c1)c1cccnc1 | 4 | -9
COc1ccc(/C=C2/N=C(c3ccccc3)NN(Cc3ccccc3)C2=O)cc1 | 6 | -7
O=C(NC1Cc2ccccc2C1)C1CCN(C(=O)OCc2ccccc2)CC1 | 6 | -6
O=C(Nc1ccc(OC(F)(F)F)cc1)N1CCN(c2ncccn2)CC1 | 17 | -4
SMILES | S1P1 ag | rat GALR2 ag
Clc1ccc2sc(SCc3ccccc3)nc2c1 | -3 | -7
CN(CCC#N)c1ccc(/C=N/NC(=O)C2CCN(C(=S)NC3CC4C=CC3C4)CC2)cc1 (centres undefined) | 67 | -7
Cc1nc(-c2cc(C#N)c(SCCNS(=O)(=O)c3cccc(C(F)(F)F)c3)nc2C)cs1 | -7 | -9
Cc1ccc(CSc2nnc(-c3cnccn3)s2)cc1 | 93* | -1
CC(C)(CC(=O)O)CC(=O)Nc1ccc(OC(F)F)cc1 | -3 | -4
Cc1cc(S(=O)(=O)NCc2c(N(C)C)cccc2N(C)C)c(Cl)cc1Cl | -5 | -6
c1ccc2c(c1)CN1CCCCN1C2 | -3 | -5
OCc1ccc(-c2cc(C(F)(F)F)cc(C(F)(F)F)c2)o1 | -11 | -7
S=c1nc(-c2cccnc2)[nH][nH]1 | -1 | -5
C[n+]1cccc(-c2n[nH]c(-c3ccccc3)n2)c1 | 110* | -7
CC(C)(O)C#Cc1ccc(/C=N/O)cc1 | 4 | -8
Cc1ccc(-c2csc3ncnc(NCc4ccco4)c23)cc1 | 87* | -7
Cc1nc(C(F)(F)F)ccc1C(=O)N1CCN(c2nc3ccc(Cl)cc3s2)CC1 | 88* | -11
CCOc1ccc(NC(=O)c2cc(C)n(C)n2)cc1 | 126* | -8
COC(=O)c1sccc1N/N=C1\C(=O)c2ccccc2N(C)S1(=O)=O | -6 | -7
Cc1onc(-c2ccccc2)c1NC(=O)Nc1ccc(-n2ccc(C(F)(F)F)n2)cc1 | 98* | -7
O=[N+]([O-])c1cc(CO)ccc1N1CCCC1 | 5 | -5
CC(=O)N1N=C(c2ccncc2)OC1c1cn(-c2ccccc2)nc1-c1cccs1 (centres undefined) | -2 | -3
Fc1ccc(CSc2nnc(-c3ccncc3)s2)cc1 | 101* | -3
CSC(=NCc1c(N(C)C)cccc1N(C)C)NS(=O)(=O)c1ccccc1 | 95* | -8
CN1c2ccsc2C(=O)/C(=N\Nc2cccc(C(F)(F)F)c2)S1(=O)=O | 87* | -8
O=S(=O)(c1cccs1)N1CCN(c2cc(C(F)(F)F)nc3ccccc23)CC1 | -5 | -2
N/C(=N\O)c1cccc(CSc2ccccn2)c1 | 1 | -3
Cc1[nH]c2ccccc2c1SCC(=O)NNC(=O)Nc1cccc(Cl)c1 | 2 | -6
CCc1ccc(-n2nnnc2/C=C/N2CCOCC2)cc1 | -8 | -9
CCOc1ccc2nc(NC(=O)c3ccc([N+](=O)[O-])o3)sc2c1 | -1 | -6
O=S(=O)(Nc1cccc2cccnc12)c1cc(Cl)c(Cl)cc1Cl | 0 | 0
CSc1nc(CSc2ccc(Cl)cc2)nc(C2CC2)c1C#N | -1 | -10
Nc1[nH]c(=O)[nH]c(=O)c1Br | -12 | -6
